Efflux pump mplx = blocks antifungal efflux pumps in multiplex yeast assay | S. cerevisiae Candida pump triplex, Nile Red efflux | inhibition, % at 10 µM | 330,000 compounds, 0.44% hits;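 active means plate passing quality check with inhibition over a set limit, or well fluorescence over plate mean plus 4 SD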;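 further: Nile Red retained in pooled yeast measured as flow cytometry median fluorescence; 0% = buffer negative control and 100% = Enniatin B positive control; higher means more Nile Red kept so more efflux inhibition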
CIT2 TOR yeast = yeast TOR pathway CIT2-GFP modulation. S. cerevisiae CIT2-GFP strain, flow cytometry, 3 h; 100 means same as DMSO wells. GFP response vs DMSO, % at 10 µM. 320,000 compounds, 0.065% hits;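 active means GFP response relative to DMSO above a set limit, near the screen mean plus 3 SD, cut at about 150% in these data; inconclusive means Fewer than 70 cells measured for a yeast strain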;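 further: ratio of well median GFP fluorescence to mean of DMSO wells on the plate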
MEP2 TOR yeast = alters MEP2-GFP fluorescence in TOR pathway yeast screen; S. cerevisiae MEP2-GFP strain, flow cytometry GFP, 3 h; 100% = DMSO control level; GFP response vs DMSO, % at 10 µM; 330,000 compounds, 0.51% hits; AID 2016;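 active means GFP response versus DMSO above a set limit, roughly screen mean plus 3 SD, cut at about 180% in these data; inconclusive means fewer than 70 cells counted for a yeast strain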;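 further: median GFP fluorescence of the barcode-gated MEP2-GFP cells per well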
AGP1 TOR yeast = alters AGP1-GFP fluorescence in TOR pathway yeast screen | S. cerevisiae AGP1-GFP multiplex flow cytometry, 3 h; GFP as percent of DMSO wells | AID 2066 | 320,000 compounds, 0.02% hits | GFP response vs DMSO, % at 10 µM;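 active means GFP response relative to DMSO above a set limit, near screen average plus 3 SD, cut at about 150% in these data; inconclusive means fewer than 70 cells counted for the yeast strain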;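 further: median GFP channel fluorescence of the gated AGP1 strain per well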
RPL19A TOR yeast = alters RPL19A-GFP fluorescence in TOR pathway yeast screen; S. cerevisiae RPL19A-GFP strain, flow cytometry, 3 h; hits give low values; percent response vs DMSO, % at 10 µM; 330,000 compounds, 0.3% hits; AID 2025;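 active means percent response vs DMSO below 50%; inconclusive means fewer than 70 events counted for the yeast strain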;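 further: median channel GFP fluorescence of the barcoded RPL19A-GFP strain; ratio of sample median GFP to plate DMSO average so 100% = DMSO; lower means less RPL19A-GFP as with rapamycin TOR inhibition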
LAP4 TOR yeast = modulators of TOR pathway LAP4-GFP in S. cerevisiae; GFP response vs DMSO, % at 10 µM; S. cerevisiae LAP4-GFP multiplex, flow cytometry GFP, 3 h; median GFP as percent of DMSO wells; AID 2023; 320,000 compounds, 0.34% hits;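 active means GFP response vs DMSO above a set limit, about the screen mean plus 3 SD, cut at about 150% in these data; inconclusive means under 70 cell events counted for the yeast strain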
Active calls of the source: *; ? = inconclusive; · = no result given; [ ] = remark or other dose. In the library only some 1.3% were active in any assay of this set; here they are far more common.

SMILES | Efflux pump mplx | CIT2 TOR yeast | MEP2 TOR yeast | AGP1 TOR yeast | RPL19A TOR yeast | LAP4 TOR yeast
N#CC(C#N)=c1ccc2c(c1)N1C3=C(CCCC3)CC3CCCCC31N=2 (stereo not given) | 0 | 107 | 111 | 104 | 102 | 108
COc1ccc(CO[C@@H]2O[C@H](CO)[C@@H](O)[C@H](O)[C@H]2NC(C)=O)cc1OC | 0 | 101 | 99 | 101 | 99 | 93
Nc1ccc(-c2nc3ccc(N)cc3s2)cc1 | 0 | ? | 290*[may fluoresce violet] | 25 | 90 | 97
O=C1c2ccccc2CCC12N=NCC2c1ccccc1 (stereo not given) | 0 | ? | 246*[may fluoresce violet] | ? | 14*[may fluoresce violet] | 133
O=C1CC(Cc2ccccc2)C(=O)N1Cc1ccco1 (stereo not given) | 0 | 103 | 105 | 106 | 101 | 118
Cc1ccc2ccc3cccnc3c2n1 | 0 | 92 | 112 | 71 | 106 | 90
CC(=O)c1ccc2c(c1)OCCOCCOCCO2 | 0 | ? | 575*[may fluoresce violet] | ? | 47*[may fluoresce violet] | 97
Clc1ccc2nc(N3CCNCC3)nc(-c3ccccc3)c2c1 | 0 | ? | ? | ? | 39*[may fluoresce violet] | ?
O=Cc1c(Sc2ccccc2)nc2ccccn2c1=O | 0 | ? | 223*[may fluoresce violet] | ? | 70 | 78
CCCCCC(=O)Cc1cc(O)cc2c1C(=O)Oc1cc(O)c(C(=O)O)c(CCCCC)c1O2 | 0 | 91 | 92 | 95 | 97 | 105
O=C(C[n+]1ccccc1)N/N=C/c1cc(Br)ccc1O | 0 | 105 | 98 | 104 | 100 | 103
O=C(c1ccc2n[nH]nc2c1)N1CCN(c2ccc(C(F)(F)F)cn2)CC1 | 0 | 99 | 93 | 95 | 97 | 95
O=C(NCc1ccccn1)c1cc(-c2ccc(Cl)cc2)oc1C(F)(F)F | 0 | 79 | 90 | 79 | 77 | 155*
CCOCCCn1c(=N)c(S(=O)(=O)c2ccccc2)cc2c(=O)n3cc(C)ccc3nc21 | 0 | ? | 176*[may fluoresce violet] | 15 | 87 | 95
COCC(=O)Nc1cc([N+](=O)[O-])ccc1C | 0 | 102 | 216* | 31 | · | 92
Cc1cc(NC(=O)C2CC(=O)N(c3ccc(Cl)cc3)C2)no1 (stereo not given) | 0 | 98 | 93 | 90 | 95 | 85
OCC(O)C1OC(Nc2ccc(Cl)cc2)C(O)C1O (stereo not given) | 0 | ? | 310*[may fluoresce violet] | ? | 56 | 115
COc1cc(/C=C(\C#N)c2ccccn2)ccc1OCc1ccccc1 | 0 | 99 | 94 | 96 | 97 | 94
NC(=O)C1CCN(c2nc(-c3ccccc3Br)cs2)CC1 | 0 | · | · | · | · | ·
CCC1CCCCN1S(=O)(=O)c1ccc2c(c1)CCN2C(C)=O (stereo not given) | 1 | 101 | 98 | 103 | 96 | 97
N#Cc1c(NC(=O)/C=C/C(=O)O)sc2c1CCN(Cc1ccccc1)C2 | 0 | ? | 367*[may fluoresce violet] | ? | 23*[may fluoresce violet] | 72
CC(C)CC(=O)Nc1ccc(C(=O)CN2CCN(c3ccc(O)cc3)CC2)cc1 | 0 | ? | 237*[may fluoresce violet] | ? | 26*[may fluoresce violet] | 58
Cc1ccc(C(=O)CCS(=O)(=O)c2ccc(F)cc2)cc1 | 0 | 121 | 96 | 107 | 97 | 102
CCCCn1c(N)c(N(CCOC)C(=O)CCNC(=O)c2ccccc2Cl)c(=O)[nH]c1=O | 1 | 96 | 102 | 102 | 100 | 106
O=C(CSc1nc2ccsc2c(=O)n1CC1CCC(C(=O)O)CC1)c1ccc(F)cc1 (stereo not given) | 0 | 259* | 880* | 215* | 74 | 224*
SMILES | Efflux pump mplx | CIT2 TOR yeast | MEP2 TOR yeast | AGP1 TOR yeast | RPL19A TOR yeast | LAP4 TOR yeast
O=C(CN1CCN(Cc2ccccc2Cl)C1=O)NC1CCCCCCC1 | 0 | 107 | 208* | 31 | · | 93
CSc1nc(C)c(CCOCc2ccccc2)c(=O)[nH]1 | 0 | ? | 233*[may fluoresce violet] | ? | 64 | 69
CCC(=O)N1CCC2(CC1)Oc1ccc(F)cc1C(=O)C21CC(c2ccc(Cl)cc2)=NO1 (stereo not given) | 0 | 90 | 95 | 84 | 97 | 126
CN(CCCNC(=O)c1cc2c(=O)[nH]c3ccccc3c2n1C)Cc1ccccc1 | 0 | ? | 91 | ? | 31*[may fluoresce violet] | 129
COCCn1c(C)cc(O)c(C(=O)Nc2cccc(Cl)c2)c1=O | 0 | ? | 191*[may fluoresce violet] | 17 | 61 | 98
C(=C\c1nccc2c1[nH]c1ccccc12)/c1ccccc1 | 0 | 92 | 101 | 102 | 100 | 109
Cc1ccc2nc(NC(=O)c3ccco3)sc2c1 | 0 | 95 | 100 | 94 | 98 | 120
COc1ccc(OC)c(NC(=O)C2CCN(S(=O)(=O)c3cccs3)CC2)c1 | 0 | 103 | 104 | 111 | 102 | 94
CC(C)(C)Nc1nc(Cl)nc(NC2CCCCC2)n1 | 0 | ? | 171 | ? | 42*[may fluoresce violet] | 74
CC(C)(C)c1ccc(O)c(/C=N\O)c1 | 0 | ? | 452*[may fluoresce violet] | 25 | 63 | 114
Cc1cc(NC(=O)Cn2cc(C(F)(F)F)cc(Cl)c2=O)no1 | 0 | ? | 224*[may fluoresce violet] | 20 | 62 | 92
CC1(c2nnc(-c3ccccc3)o2)CC(c2ccc([N+](=O)[O-])cc2)=NO1 (stereo not given) | 0 | 99 | 96 | 100 | 98 | 96
COc1ccc(-c2cc(C(F)(F)F)nc(N3CCOCC3)n2)cc1OC | 0 | 99 | 213* | 99 | 81 | 186*
CCC(C)Nc1nc(N)c([N+](=O)[O-])c(Nc2cc(OC)ccc2OC)n1 (stereo not given) | 0 | · | 265*[may fluoresce violet] | · | 77 | ·
CC(C)=CC(=O)O[C@@H]1Cc2cc3ccc(=O)oc3cc2OC1(C)C | 0 | 86 | 100 | 97 | 99 | 109
CC(=O)N1CCC(=NNC(=O)c2cc3ccccc3cc2O)CC1 | 0 | ? | 117 | 16 | 42*[may fluoresce violet] | 83
Cc1ccccc1/C(N)=N/OC(=O)c1ccc(F)cc1 | 0 | 97 | 100 | 91 | 97 | 103
O=C(CSc1nc2ccccc2o1)Nc1nc2ccc(Br)cc2s1 | 0 | ? | 214*[may fluoresce violet] | 22 | 61 | 90
CC(NC(=O)c1cccc(N2CCCC2=O)c1)c1ccc2c(c1)OCCO2 (stereo not given) | 0 | ? | 354*[may fluoresce violet] | ? | 30*[may fluoresce violet] | 74
CCCCNC(=O)c1ccc2c(SCC(=O)O)c3c(nc2c1)CCCC3 | 0 | 103 | 185* | 98 | 104 | 110
COc1ccc(C2CC(c3ccccc3)=NN2c2ccc(S(N)(=O)=O)cc2)cc1OC (stereo not given) | 0 | 98 | 100 | 94 | 97 | 96
